According to PubChem BioAssay (NCI):
This is part of a sample that, as a whole, favours compounds with a hit. Of some 83,000 tested, about 20% had one in any assay.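 Values shown are percent growth following 48 h exposure of cells in 96-well plates to a single concentration of compound; below 10 was considered active.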 Unmarked numbers belong to inactive results. Calls of active or inactive are those of the source.

Experiments:
Experiment in all cases: NCI-60 one-dose screen, 48 h (100 = growth as untreated, 0 = no growth, -100 = all killed)
Settings in all cases: 10 µM unless noted
DU-145 prostate = system: DU-145 prostate
K-562 leukemia = system: K-562 leukemia
MALME-3M melanoma = system: MALME-3M melanoma
MDA-MB-231 breast = system: MDA-MB-231 breast
RXF 393 renal = system: RXF 393 renal
SF-268 CNS = system: SF-268 CNS
SF-295 CNS = system: SF-295 CNS
SF-539 CNS = system: SF-539 CNS
UACC-257 melanoma = system: UACC-257 melanoma
M14 melanoma = system: M14 melanoma

SMILES | growth (DU-145 prostate) | growth (K-562 leukemia) | growth (MALME-3M melanoma) | growth (MDA-MB-231 breast) | growth (RXF 393 renal) | growth (SF-268 CNS) | growth (SF-295 CNS) | growth (SF-539 CNS) | growth (UACC-257 melanoma) | growth (M14 melanoma)
Cc1cccc(/C=C2\CN(C(=O)OC(C)(C)C)C/C(=C\c3cccc(C)c3)C2=O)c1 | 106% | 5.44% (active) | 90.6% | 98.8% | 128% | 94.1% | 101% | 104% | 94.7% | 90.5%
C=C(C)[C@@H]1CCC[C@]2(COS(=O)(=O)c3ccc(C)cc3)CC[C@]3(C)[C@@H](CC[C@@H]4[C@@]5(C)CCCNC(C)(C)[C@@H]5CC[C@]43C)[C@@H]12 | 0.903% (active) | -33.4% (active) | 4.1% (active) | -10.3% (active) | -79.9% (active) | 48.2% | -11.5% (active) | 71.9% | 58.5% | -20.6% (active)
CCOC(=O)C(=O)C(C(=O)OCC)c1ccccc1 (stereo not given) | 120% | 86.7% | 93.2% | 94.1% | 113% | 103% | 139% | 118% | 123% | 100%
CC1CCc2c(C(=O)Nc3ncc(Cc4cccc([N+](=O)[O-])c4)s3)csc2C1 (stereo not given) | 18% | 23.8% | 51% | 23.6% | -24.1% (active) | 43.9% | 14.3% | -7.87% (active) | 52% | 6.98% (active)
COC(=O)[C@@H](CCCCNC(=O)[C@]12CCC(C)(C)C[C@@H]1C1=CC[C@@H]3[C@@]4(C)C/C(=C/c5ccco5)C(=O)C(C)(C)[C@@H]4CC[C@@]3(C)[C@]1(C)CC2)NC(=O)[C@]12CCC(C)(C)C[C@@H]1C1=CC[C@@H]3[C@@]4(C)C/C(=C/c5ccco5)C(=O)C(C)(C)[C@@H]4CC[C@@]3(C)[C@]1(C)CC2 | 115% | 95.8% | 102% | 92.4% | 119% | 104% | 101% | 97.1% | 100% | 107%
O=C(O)CCCN1C(=O)/C(=C/c2cn(-c3ccccc3)nc2-c2ccc([N+](=O)[O-])cc2)SC1=S | 58.5% | 56.5% | 52.1% | 85.5% | 86.7% | 52.8% | 34.8% | 55.5% | 84.6% | -8.74% (active)
CCCCNC(=O)CC1=C(C)/C(=C/c2[nH]c(-c3ccc[nH]3)cc2OC)N=C1C | 34.6% | 1.68% (active) | 34% | 13.5% | 59.4% | 27% | 14.6% | 27.8% | 5.48% (active) | -43.1% (active)
CN(C)CCNC(=O)c1cc2c3cc(Cl)ccc3[nH]c2c2ncccc12 | 7.58% (active) | -25.1% (active) | -29.9% (active) | 30.3% | 15.5% | 13.5% | 22.1% | 5.06% (active) | 18.4% | -81% (active)
NS(=O)(=O)c1ccc(N=Nc2c(O)n(Cc3ccccc3)c3ccc(Cl)cc23)cc1 | 87.3% | 82.4% | 70.5% | 75.9% | 45.5% | 65.2% | 93.7% | 61.5% | 92.1% | 88.1%
O=C(OC(CO)C(=O)NC12CC3CC(CC(C3)C1)C2)c1ccc(Cl)cc1 (stereo not given) | 103% | 95.5% | 104% | 105% | 103% | 104% | 100% | 96% | 100% | 97.6%
CCN(CC)S(=O)(=O)c1ccc(S(=O)(=O)N2CCC[C@@H](C(=O)N3CCN(c4nc(C(C)C)no4)CC3)C2)cc1 | 62.6% | 30.9% | 85.3% | 81.3% | 64.5% | 69% | 52.8% | 74.3% | 45.1% | 78.8%
COc1ccc(Nc2ncc(Br)c(NCCCNC(=O)c3cccs3)n2)cc1 | 35.6% | 28% | 55.4% | 31.2% | -26.7% (active) | 13.2% | 52.4% | 14.8% | 105% | 50.2%
CCOC(=O)C1=C(c2ccccc2)N=C2SC=C(c3ccc(Cl)cc3)N2C1c1ccc(Br)cc1 (stereo not given) | 90.3% | 84.1% | 87.4% | 68.5% | 68.6% | 77% | 88.7% | 94.9% | 79% | 83.7%
C=CCSc1nnc(NC(=O)CCl)s1 | 87.4% | 87.7% | 73.8% | 89.6% | 97.5% | 91.9% | 101% | 101% | 79.1% | 83.2%
CN1CCN(C(=O)c2ccc(NC(=O)c3cc4c(nn3)NCCN4Cc3cc(Cl)ccc3Cl)cc2)CC1 | 88.2% | 6.45% (active) | 73.8% | 82.2% | 64.2% | 58.9% | 67.6% | 52.3% | 101% | 72.6%
N=C(N)c1ccc(-c2ccc(-c3ccc(Cl)cc3Cl)s2)cc1 | -24.7% (active) | -7.11% (active) | 73.9% | -38% (active) | 87.3% | 42.4% | -30.6% (active) | -28.9% (active) | 88% | 41.5%
Cc1cc(S(=O)(=O)/N=C(\N)n2nc(C)c(C)c2C)c(SCc2ccccc2)cc1Cl | 98.1% | 30.9% | 94.1% | 89.6% | 72.9% | 86.6% | 54.3% | 98.8% | 73.4% | 74.6%
CCCCC1=C(P(=O)(O)O)N[C@H](C(=O)O)CS1 | 104% | 93.1% | 96.3% | 90.6% | 93.5% | 98.6% | 85.9% | 93.1% | 86.6% | 92.7%
Cc1ccccc1/C=C/C(=O)c1cccc(OCCCOc2cccc(C(=O)/C=C/c3ccccc3C)c2)c1 | 102% [3 µM] | 73.6% [3 µM] | 108% [3 µM] | 94.8% [3 µM] | 98.3% [3 µM] | 99.4% [3 µM] | 90.6% [3 µM] | 103% [3 µM] | 103% [3 µM] | 103% [3 µM]
COc1cc2c(cc1OCCCN1CCN(CCCOc3cc4c(cc3OC)C(=O)N3CC(F)(F)C[C@H]3C=N4)CC1)N=C[C@@H]1CC(F)(F)CN1C2=O | 16.3% | 36.5% | 89% | 85.3% | 86.2% | 14.6% | 30.6% | 51% | 85.3% | 70.2%
O=C(/C=C/c1cn(-c2ccccc2)nc1-c1ccc(Cl)cc1)c1ccc(F)cc1 | 88.7% | 57.7% | 87.5% | 65.6% | 100% | 83.4% | 172% | 96.6% | 104% | 79.3%
COc1ccc2c(c1)c(-c1nc(-c3c[nH]c4ccncc34)cs1)cn2C | -68% (active) | -60.8% (active) | -92.9% (active) | -81.8% (active) | -83.8% (active) | -78.7% (active) | -76.1% (active) | -96.9% (active) | -79% (active) | -84% (active)
CSc1nnc(-c2cc3c([nH]c4ccccc43)c(-c3cccc(O)c3)n2)n1-c1ccccc1 | 33.9% | 15.8% | 22.1% | 34.6% | 9.95% (active) | 39.5% | 24.8% | -7.08% (active) | 59.9% | 14.5%
O=C(NCc1ccc(Cl)cc1Cl)C1CCC(=O)N1c1cccs1 (stereo not given) | 108% | 108% | 96.3% | 96.5% | 109% | 100% | 90.8% | 93.6% | 90.8% | 104%
CCOC(=O)C/C(=N\Nc1cc(=O)[nH]c2ccc(Br)cc12)C(=O)OCC | 104% | 24.2% | 90.5% | 102% | 104% | 100% | 102% | 99.8% | 111% | 96.8%
Cc1cc(N2CCN(CC(=O)Nc3ccc4c(ccn4C)c3)CC2)nc(N2CCCCCC2)n1 | 94.2% | 65.6% | 93.6% | 101% | 86.2% | 102% | 98.9% | 110% | 91.9% | 98.7%
